Assay outcomes from PubChem BioAssay.
PostGolgi ctrl = growth of the yeast control strain, post-Golgi counter-screen; efflux-deficient yeast background strain, growth absorbance A615, 16 h; inhibition, % at 10 µM; 5% of 98,000 active; AID 738
PostGolgi yeast = growth inhibition of a yeast mutant, post-Golgi transport screen. inhibition, % at 10 µM. post-Golgi transport phenotypic cell assay. 0.9% of 98,000 active. AID 739;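 also: yeast cells grown in 1536-well plates; yeast grown about 18 h at 30C before absorbance read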
TNAP act mid DEA = activates human TNAP at intermediate phosphate acceptor concentration; P05186; purified TNAP, CDP-star luminescence, 100 mM DEA, 30 min; active compounds read high; scale: 0 levamisole-inhibited, 1 vehicle-only enzyme; activation factor at 20 µM; 64,000 tested, under 10 active; AID 813;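 active = activation factor of at least 2 at 20 µM, relative to controls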
Smad3 FoxH1 inh = blocks human Smad3 binding to FoxH1 peptide; TR-FRET Smad3/Dy647-FoxH1 peptide binding, europium anti-His; inhibition, % at 25 µM; 0.29% of 88,000 active; P84022;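 active = compounds that reduce the energy-transfer binding signal between the protein and its labelled peptide by more than half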;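 also: 0% = Smad3 plus labelled peptide maximal FRET and 100% = peptide-only background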
DAT uptake mod = modulates human dopamine transporter uptake under cocaine | B-score at 10 µM | 1.3% of 110,000 active | LLC-PK1 hDAT cells, [14C]-dopamine uptake with cocaine IC80; actives deviate in either direction;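 active = Z score or B-score, a plate-position-corrected score, falls beyond the plate's 99.7% confidence bounds, in either direction; inactive = both scores lie inside the 99.7% bounds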;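 also: scored against the spread of the other compound wells on the same plate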
Target sequence (Q01959 whole entry, looked up): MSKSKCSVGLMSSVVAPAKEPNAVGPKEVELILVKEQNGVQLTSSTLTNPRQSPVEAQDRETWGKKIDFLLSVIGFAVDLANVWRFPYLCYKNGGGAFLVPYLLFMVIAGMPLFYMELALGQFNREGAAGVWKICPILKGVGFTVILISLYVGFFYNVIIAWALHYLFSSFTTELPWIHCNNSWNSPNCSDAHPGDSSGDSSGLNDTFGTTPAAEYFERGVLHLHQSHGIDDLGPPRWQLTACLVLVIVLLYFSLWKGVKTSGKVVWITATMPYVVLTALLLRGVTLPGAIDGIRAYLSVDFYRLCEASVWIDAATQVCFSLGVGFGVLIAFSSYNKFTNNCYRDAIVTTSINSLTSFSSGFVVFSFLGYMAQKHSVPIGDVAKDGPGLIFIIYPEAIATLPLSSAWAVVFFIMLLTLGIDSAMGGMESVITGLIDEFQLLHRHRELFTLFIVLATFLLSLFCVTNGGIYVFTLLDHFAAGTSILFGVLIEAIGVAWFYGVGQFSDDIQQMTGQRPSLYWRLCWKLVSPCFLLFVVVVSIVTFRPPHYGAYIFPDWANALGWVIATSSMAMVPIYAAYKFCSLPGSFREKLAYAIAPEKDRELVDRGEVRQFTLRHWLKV
Cav32 inh = blocks human Cav3.2 T-type calcium channel; O95180; Cav3.2-expressing cells, Fluo-4 calcium fluorescence FDSS; active compounds read low; B-score at 10 µM; 4% of 100,000 active; AID 449739;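 active = single-dose well whose peak fluorescence ratio is a statistical outlier from its plate by either plate-standardised score or position-corrected B-score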
* hit, by the source's call; / = no result given. In the library only some 8.7% were active in any assay of this set; here they are far more common. Rule as the data show it, unless noted: active = inhibition above about 30%; inactive = the rest.

SMILES	PostGolgi ctrl	PostGolgi yeast	TNAP act mid DEA	Smad3 FoxH1 inh	DAT uptake mod	Cav32 inh
O=C(CSc1nc(N2CCCCC2)nc(N2CCCCC2)n1)NC1CCCCC1	/	/	0.9	-4	/	/
O=C(NCc1ccco1)c1cnn2c1NC(c1ccccc1)CC2C(F)(F)F (configuration not stated)	3	-6	0.9	-1	1.9	0.6
Cc1ccc(NC(=O)C2CCCN2C(=O)NC2CCCCC2)c(C)c1 (configuration not stated)	/	/	/	1	-1.1	-0.29
COc1cc2c(cc1OC)C(c1cccc([N+](=O)[O-])c1)N(C(=O)c1ccc(F)cc1)CC2 (configuration not stated)	25	0	/	/	-0.35	-5.3*
N=c1c(C(=O)NCc2ccco2)cc2c(=O)n3ccccc3nc2n1CCc1ccccc1	/	/	0.9	-5	4.1*	-2.1
Cc1ccc(CNC(=O)c2nnn(-c3cccc(C)c3)c2N)cc1	2	1	0.9	-15	-0.012	-5.4*
Cc1cc2[nH]c(=O)c3ccccc3n2n1	21	9	/	1	0.88	0.43
CCN(CC)S(=O)(=O)c1ccc(NC(=O)CN(c2ccc(OC)cc2OC)S(C)(=O)=O)cc1	24	-2	1	9	1.5	-6.6*
CCn1nccc1C(=O)Nc1cc(Cl)cc(Cl)c1	/	/	/	0	1.5	-3.8*
CCSC1(SCC)N=C(N)C2(C#N)C(c3ccc(F)cc3)C12C#N (configuration not stated)	2	-1	/	1	-0.67	0.035
CCCCc1ccc(Nc2nc(CCC)cc(=O)[nH]2)cc1	52*	6	0.9	16	0.55	-0.11
C=C(C)c1cccc(C(C)(C)NC(=O)N2CCCCC2CC)c1 (configuration not stated)	5	-10	/	/	0.84	-4.5*
COc1cccc(NC(=O)C(NCCC(C)C)c2ccccc2)c1 (configuration not stated)	8	-6	/	/	0.2	-6.2*
CC1CC(C)CN(CC(=O)N2CCc3[nH]c4ccccc4c3C2)C1 (configuration not stated)	0	2	1	-6	0.26	1.3
O=C(O)C1C(C(=O)Nc2ccc(Cl)cc2)C2C=CC1C21CC1 (configuration not stated)	-3	8	/	8	-0.38	0.18
C#Cc1ccc([C@@H]2C=C(C(=O)NC3CC3)O[C@H](OCc3ccc(CO)cc3)C2)cc1	/	/	/	/	-0.2	-1.9
O=C(Cn1nc(C(F)(F)F)c2c1CCC2)NCc1ccc(Cl)cc1	/	/	/	8	-0.13	-4.5*
O=C(CSc1ncn(-c2ccccc2)n1)Nc1ccc(Br)cn1	15	-1	0.9	6	0.55	-5.4*
O=C(CSc1nnc(-c2cc(-c3cccs3)nc3ccccc23)o1)NC1CCCCC1	-8	-7	/	1	-0.43	0.25
Cc1cc(Nc2ccccc2)n(-c2ccc(Br)cc2)n1	12	-1	/	10	-0.19	-7.2*
CCCN(Cc1cc2ccc(C)cc2[nH]c1=O)S(=O)(=O)c1ccccc1	36*	8	/	6	-0.31	-0.9
COc1ccccc1Nc1nc(N)nc(CN2CCN(c3ccccc3)CC2)n1	17	4	0.9	-7	2.5*	-0.4
O=C(c1ccc(Cl)cc1Cl)N1CCC(c2nc3c(nnn3Cc3ccco3)c(=O)[nH]2)CC1	-10	30*	0.9	0	1.8	-0.88
Cc1ccc(C2CC(c3ccccc3)=NN2C(=S)Nc2ccccc2)o1 (configuration not stated)	14	29	/	/	-0.94	-7.5*
O=C(Cc1ccccc1)NCCSCc1ccc(Cl)cc1	12	-3	/	/	-0.06	-4.4*
SMILES	PostGolgi ctrl	PostGolgi yeast	TNAP act mid DEA	Smad3 FoxH1 inh	DAT uptake mod	Cav32 inh
CN(c1ccccc1)c1nc(N2CCCC2)nc(-n2ccnc2)n1	91*	105*	1	-2	0.82	-2.8
CCC(C)(C)n1nnnc1C(c1cc2cc(C)cc(C)c2[nH]c1=O)N1CCN(Cc2ccc3c(c2)OCO3)CC1 (configuration not stated)	37*	18	/	41	/	/
CCOC(=O)C1=C(Cc2ccc(F)cc2)C(=O)c2ccccc2C1=O	24	0	/	5	-0.026	-2.5
COc1ccc(N2CCN(C(=O)CSc3nnc4n3C(C)(C)Cc3ccccc3-4)CC2)cc1	3	6	0.9	1	0.4	/
Cc1nc(C)c(-c2csc(NCc3ccccc3)n2)s1	8	-5	0.9	8	1.2	-1.1
Cc1ccc(C(=O)NCc2ccc(Cl)c(Cl)c2)o1	4	3	0.9	1	0.45	-0.31
Cc1c(N=c2c(=O)c3ccccc3c2=O)c(=O)n(-c2ccccc2)n1C	3	6	0.9	/	-0.0042	-0.13
